In PubChem BioAssay AID1159580 (chemical genetic matrix, 2015):
“And” between values parts separate entries of the source, which are not always exact repeats. Equal values may be shown once. Out of some 5,500 compounds screened, about 2,000 (36%) were called active. Roughly 18% stayed inconclusive and do not appear here. Rule as the data show it: active = normalized growth mostly below about 0.91 (no sharp cut-off); inconclusive = no clear call, values can overlap the other calls; inactive = mostly above about 0.92. This is one part of the list.

Assay: chemical genetic growth profiling, strain panel (AID 1159580);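 also: tested at 20 µM; growth read once vehicle control cultures reached saturation at 30 °C; 1 = growth at the plate median or of vehicle wells; lower values mean less growth of the strain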
Details: S. cerevisiae deletion strains, growth OD

Measured: normalized growth

CC(=O)O[C@@H]1CC2C(C)(CC[C@H](O)C2(C)C)C2CC[C@]3(C)C(=CC(=O)O[C@H]3c3ccoc3)C21C (stereo not given in full)
inactive: locus YAL013W, strain DEP1, stronger effect = lower value 0.999 | locus YAL021C, strain ccr4, stronger effect = lower value 0.995 | locus YAL026C, strain drs2, stronger effect = lower value 1 | locus YAL030W, strain snc1, stronger effect = lower value 0.998 | locus YBL061C, strain skt5, stronger effect = lower value 1.02 | locus YBR009C, strain hhf1, stronger effect = lower value 1.02 | locus YBR021W, strain FUR4, stronger effect = lower value 0.868 | locus YBR023C, strain chs3, stronger effect = lower value 1 | locus YBR171W, strain sec66, stronger effect = lower value 1 | locus YBR229C, strain ROT2, stronger effect = lower value 1 | locus YBR231C, strain swc5, stronger effect = lower value 1 | locus YBR279W, strain paf1, stronger effect = lower value 1 | locus YCL011C, strain gbp2, stronger effect = lower value 0.995 | locus YCL016C, strain dcc1, stronger effect = lower value 1 | locus YCL029C, strain bik1, stronger effect = lower value 0.999 | locus YCL061C, strain MRC1, stronger effect = lower value 0.999 | locus YCL069W, strain vba3, stronger effect = lower value 1.02 | locus YCR088W, strain abp1, stronger effect = lower value 1 | locus YDL005C, strain med2, stronger effect = lower value 0.986 | locus YDL035C, strain GPR1, stronger effect = lower value 1.02 | locus YDL040C, strain nat1, stronger effect = lower value 1 | locus YDL074C, strain BRE1, stronger effect = lower value 1.02 | locus YDL101C, strain DUN1, stronger effect = lower value 1 | locus YDL134C, strain PPH21, stronger effect = lower value 0.984 | locus YDL185W, strain tfp1, stronger effect = lower value 1 | locus YDL192W, strain arf1, stronger effect = lower value 1 | locus YDR001C, strain nth1, stronger effect = lower value 1 | locus YDR069C, strain doa4, stronger effect = lower value 1.02 | locus YDR101C, strain arx1, stronger effect = lower value 0.994 | locus YDR137W, strain rgp1, stronger effect = lower value 0.988 | locus YDR150W, strain NUM1, stronger effect = lower value 1.01 | locus YDR159W, strain sac3, stronger effect = lower value 1.01 | locus YDR162C, strain NBP2, stronger effect = lower value 1 | locus YDR195W, strain ref2 0.992 | locus YDR297W, strain sur2, stronger effect = lower value 1 | locus YDR318W, strain mcm21, stronger effect = lower value 0.993 | locus YDR334W, strain swr1, stronger effect = lower value 1 | locus YDR335W, strain msn5, stronger effect = lower value 1.02 | locus YDR388W, stronger effect = lower value 0.996 | locus YDR392W, strain spt3, stronger effect = lower value 0.952 | locus YDR502C, strain sam2, stronger effect = lower value 0.975 | locus YEL003W, strain gim4, stronger effect = lower value 1.02 | locus YEL037C, strain rad23, stronger effect = lower value 1.01 | locus YEL061C, strain CIN8 (second series), stronger effect = lower value 1.01 | locus YEL061C, strain CIN8, stronger effect = lower value 1 | locus YER015W, strain faa2, stronger effect = lower value 1 | locus YER016W, strain bim1, stronger effect = lower value 0.99 | locus YER110C, stronger effect = lower value 0.987 | locus YER111C, strain swi4, stronger effect = lower value 0.998 | locus YER155C, strain BEM2 (second series), stronger effect = lower value 1 | locus YER155C, strain BEM2, stronger effect = lower value 0.993 | locus YER167W, strain BCK2, stronger effect = lower value 1.01 | locus YFR010W, strain ubp6, stronger effect = lower value 1.01 | locus YGL078C, strain dbp3, stronger effect = lower value 0.993 | locus YGL086W, strain mad1, stronger effect = lower value 0.996 | locus YGL167C, strain pmr1, stronger effect = lower value 0.999 | locus YGL173C, strain kem1, stronger effect = lower value 1.01 | locus YGL227W, strain vid30, stronger effect = lower value 0.994 | locus YGL240W, strain doc1, stronger effect = lower value 0.99 | locus YGL248W, strain PDE1, stronger effect = lower value 1 | locus YGL253W, strain hxk2, stronger effect = lower value 0.997 | locus YGR078C, strain PAC10, stronger effect = lower value 0.995 | locus YGR135W, strain pre9, stronger effect = lower value 0.959 | locus YGR229C, strain SMI1, stronger effect = lower value 0.971 | locus YGR252W, strain gcn5, stronger effect = lower value 0.946 | locus YHR013C, strain ard1, stronger effect = lower value 0.983 | locus YHR027C, strain rpn1, stronger effect = lower value 1.02 | locus YHR030C, strain SLT2, stronger effect = lower value 0.996 | locus YHR079C, strain IRE1 (second series), stronger effect = lower value 0.986 | locus YHR079C, strain IRE1, stronger effect = lower value 0.994 | locus YHR094C, strain hxt1, stronger effect = lower value 0.984 | locus YHR129C, strain ARP1, stronger effect = lower value 1.01 | locus YHR142W, strain chs7, stronger effect = lower value 1 | locus YHR200W, strain rpn10, stronger effect = lower value 0.995 | locus YIL066C, strain RNR3, stronger effect = lower value 1.02 | locus YIL073C, strain SPO22, stronger effect = lower value 1.02 | locus YIL125W, strain kgd1, stronger effect = lower value 0.992 | locus YIR030C, strain dcg1, stronger effect = lower value 0.993 | locus YJL092W, strain hpr5, stronger effect = lower value 1.01 | locus YJL095W, strain BCK1 (second series), stronger effect = lower value 1.01 | locus YJL095W, strain BCK1, stronger effect = lower value 1 and 0.986 | locus YJL115W, strain asf1, stronger effect = lower value 0.994 | locus YJL129C, strain trk1, stronger effect = lower value 0.99 | locus YJL134W, strain LCB3, stronger effect = lower value 1 | locus YJL154C, strain vps35, stronger effect = lower value 0.996 | locus YJL164C, strain tpk1, stronger effect = lower value 1 | locus YJL166W, strain qcr8, stronger effect = lower value 1 | locus YJL168C, strain set2, stronger effect = lower value 0.994 | locus YJL187C, strain SWE1 (second series), stronger effect = lower value 1 | locus YJR043C, strain POL32, stronger effect = lower value 1.05 | locus YJR066W, strain TOR1, stronger effect = lower value 0.886 | locus YKL009W, strain mrt4, stronger effect = lower value 0.985 | locus YKL068W, stronger effect = lower value 0.997 | locus YKL085W, strain MDH1 (second series), stronger effect = lower value 0.99 | locus YKL085W, strain MDH1, stronger effect = lower value 0.99 | locus YKL160W, strain elf1, stronger effect = lower value 0.991 | locus YKR001C, strain vps1, stronger effect = lower value 0.978 | locus YKR026C, strain gcn3, stronger effect = lower value 0.995 | locus YKR091W, strain srl3, stronger effect = lower value 0.998 | locus YLL001W, strain dnm1, stronger effect = lower value 0.993 | locus YLL026W, stronger effect = lower value 0.989 | locus YLL041C, strain sdh2, stronger effect = lower value 0.989 | locus YLR027C, strain aat2, stronger effect = lower value 1.01 | locus YLR039C, strain RIC1, stronger effect = lower value 1.05 | locus YLR058C, strain SHM2, stronger effect = lower value 1 | locus YLR102C, strain apc9, stronger effect = lower value 0.99 | locus YLR113W, strain HOG1, stronger effect = lower value 1.04 | locus YLR221C, strain rsa3, stronger effect = lower value 1 | locus YLR258W, strain gsy2, stronger effect = lower value 1.01 | locus YLR262C, strain YPT6 (second series), stronger effect = lower value 1.01 | locus YLR262C, strain YPT6, stronger effect = lower value 1.03 | locus YLR268W, strain sec22, stronger effect = lower value 0.988 | locus YLR320W, strain mms22, stronger effect = lower value 0.992 | locus YLR342W, strain FKS1, stronger effect = lower value 0.994 | locus YLR357W, strain rsc2, stronger effect = lower value 0.984 | locus YLR370C, strain arc18, stronger effect = lower value 0.998 | locus YLR371W, strain rom2, stronger effect = lower value 1 | locus YLR384C, strain iki3, stronger effect = lower value 0.978 | locus YLR418C, strain cdc73, stronger effect = lower value 0.948 | locus YML016C, strain PPZ1, stronger effect = lower value 1.01 | locus YML032C, strain rad52, stronger effect = lower value 0.984 | locus YML120C, strain ndi1, stronger effect = lower value 1 | locus YML124C, strain tub3, stronger effect = lower value 0.985 | locus YMR058W, strain fet3, stronger effect = lower value 1.01 | locus YMR078C, strain ctf18, stronger effect = lower value 0.996 | locus YMR125W, strain sto1, stronger effect = lower value 1.02 | locus YMR129W, stronger effect = lower value 0.989 | locus YMR205C, strain PFK2, stronger effect = lower value 0.995 | locus YMR223W, strain ubp8, stronger effect = lower value 0.99 | locus YMR231W, strain pep5, stronger effect = lower value 1 | locus YMR263W, strain SAP30, stronger effect = lower value 0.998 | locus YMR307W, strain GAS1, stronger effect = lower value 1.08 | locus YNL067W, strain RPL9B, stronger effect = lower value 0.989 | locus YNL071W, strain lat1, stronger effect = lower value 1.01 | locus YNL153C, strain GIM3, stronger effect = lower value 1.01 | locus YNL183C, strain NPR1, stronger effect = lower value 0.935 | locus YNL209W, strain ssb2, stronger effect = lower value 0.994 | locus YNL233W, strain BNI4, stronger effect = lower value 0.991 | locus YNL248C, strain rpa49, stronger effect = lower value 0.975 | locus YNL250W, strain rad50, stronger effect = lower value 0.989 | locus YNL271C, strain bni1, stronger effect = lower value 1 | locus YNL298W, strain CLA4, stronger effect = lower value 0.985 | locus YNL307C, strain MCK1, stronger effect = lower value 0.98 | locus YNL322C, strain KRE1 (second series), stronger effect = lower value 0.971 | locus YNL322C, strain KRE1, stronger effect = lower value 1.01 | locus YNR049C, strain mso1, stronger effect = lower value 0.993 | locus YNR052C, strain pop2, stronger effect = lower value 0.991 | locus YOL012C, strain htz1 0.837 | locus YOL147C, strain pex11, stronger effect = lower value 0.983 | locus YOR001W, strain rrp6, stronger effect = lower value 1.01 | locus YOR061W, strain CKA2, stronger effect = lower value 1 | locus YOR069W, strain VPS5, stronger effect = lower value 1 | locus YOR070C, strain gyp1, stronger effect = lower value 0.993 | locus YOR080W, strain dia2, stronger effect = lower value 0.99 | locus YOR083W, strain WHI5, stronger effect = lower value 0.988 | locus YOR106W, strain vam3, stronger effect = lower value 1 | locus YOR136W, strain idh2, stronger effect = lower value 0.989 | locus YOR144C, strain elg1, stronger effect = lower value 0.991 | locus YOR184W, strain ser1, stronger effect = lower value 0.992 | locus YOR231W, strain MKK1, stronger effect = lower value 0.958 | locus YOR265W, strain rbl2, stronger effect = lower value 1.02 | locus YOR270C, strain vph1, stronger effect = lower value 0.965 | locus YOR290C, strain snf2, stronger effect = lower value 0.993 | locus YOR316C, strain cot1, stronger effect = lower value 0.989 | locus YPL051W, strain arl3, stronger effect = lower value 0.974 | locus YPL078C, strain atp4, stronger effect = lower value 0.988 | locus YPL106C, strain sse1, stronger effect = lower value 0.996 | locus YPL240C, strain hsp82, stronger effect = lower value 1 | locus YPL241C, strain CIN2, stronger effect = lower value 1 | locus YPL256C, strain CLN2, stronger effect = lower value 0.991 | locus YPR119W, strain clb2, stronger effect = lower value 0.994 | locus YPR141C, strain kar3, stronger effect = lower value 0.987 | locus YPR163C, strain tif3, stronger effect = lower value 0.98 | locus YPR167C, strain met16, stronger effect = lower value 0.979 | strain wtn01, stronger effect = lower value 0.995
